16 compounds from PubChem BioAssay AID651791 (National Center for Advancing Translational Sciences (NCATS), 2012) can be followed below.

Inconclusive results are not listed. Activity calls are given as the source filed them. Calls come from the whole dose curve; as a rule, active = well fitted inhibition curve with a large enough effect; inconclusive = small, poorly fitted or top-dose-only effect; inactive = no such curve, though single readings can be large or run the other way.
Potency is the fitted concentration of half-maximal effect.

This experiment is described as follows: InCell qHTS Assay for Inhibitors of the mTORC1 Signaling Pathway in MEF (Tsc2-/-, p53-/-) Cells: Hit Validation.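 Note: phospho-S6 Ser235/236 signal normalized to propidium iodide cell count per well; nearly all actives have a fitted effect of over 75% in size.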 Particulars: phospho-rpS6 immunofluorescence, 24 h; activity change, negative = inhibition: at 38.3 µM (top of the series). Background: qHTS replaces the single test concentration by a dilution series.
Regarding `CCOC(=O)N1CCN(Cc2nc3cc(NC(=O)c4ccc([N+](=O)[O-])cc4)ccc3n2C(C)C)CC1`, the activity change, negative = inhibition was -100%.

As to `O=C(NCCN1CCN(c2cccc(Cl)c2)CC1)Nc1ccccc1C(F)(F)F`, the activity change, negative = inhibition was -100%. Take `CCOc1ccc(S(=O)(=O)NCCc2sc(-c3ccc(C)cc3)nc2C)cc1`: the activity change, negative = inhibition is -100%. Same read-out and setting: the same measure for `Brc1ccc(Nc2c3c(nc4nncn24)CCC3)cc1`: -100%; for `Cc1oc(-c2ccccc2F)nc1Cn1c(SCc2cccc(Cl)c2)nc2ccncc21`: -100%. Regarding `Cc1cccc(-n2ncc3c(Nc4c(C)cc(C)cc4C)ncnc32)c1`, the activity change, negative = inhibition was -100%. Take `CN(c1ccccc1)S(=O)(=O)c1ccc(NC(=O)c2nc(S(C)(=O)=O)ncc2Cl)cc1`: the Potency was 2.07 µM (active). In the case of `O=C(Cn1c(=O)c2cccn2c2ccccc21)NCc1ccccc1F`, the activity change, negative = inhibition is -100%. The same measure, in the same setting: the same measure for `COC(=O)c1ccc(NC(=O)c2nc(-c3ccc(Cl)cc3)n3c2CCCCC3)cc1`: -100%; for `O=C(Nc1ccc(F)c(Cl)c1)c1cc(S(=O)(=O)N2CCCc3ccccc32)ccc1F`: -100%. As to `COCc1oc2ccc(NS(=O)(=O)c3ccc(C)cc3)cc2c1C(=O)OC`, the activity change, negative = inhibition was -6.75%.

Take `Cc1ccc(NC(=O)Cn2cc(C(=O)C3CCCCC3)c3ccccc32)cc1`: the activity change, negative = inhibition was -100%. For `Cc1cccc(NC(c2cccc(Cl)c2)c2ccc3cccnc3c2O)n1` (stereo unspecified), the activity change, negative = inhibition was -100%. As to `COc1ccccc1C(=O)Nc1ccc2nc(N3CCC(C)CC3)cc(C)c2c1`, the activity change, negative = inhibition is -100%. As to `COc1ccc(C2CC(=O)c3c([nH]c(C(=O)OC4CCCCCC4)c3C)C2)cc1OC` (stereo unspecified), the activity change, negative = inhibition was -100%.

For `O=C(Cn1cc(SCc2ccccc2)c2ccccc21)N1CCCCCC1`, the activity change, negative = inhibition was -100%.
